Results on 21 molecules are retold here after PubChem BioAssay (NCI).

Test [1] can be described thus: NCI Yeast Anticancer Drug Screen. Data for the rad50 strain (AID 155).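 Further: 0% = growth of vehicle-only cultures of the same strain.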 Conditions: S. cerevisiae rad50 strain growth inhibition, active compounds read high; at 50.0 µM unless noted. A digest of the protocol: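 Cells are treated with compound, grown, and their growth is then scored against vehicle-only cultures of the same repair-deficient yeast strain.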
A short description of test [2]: NCI Yeast Anticancer Drug Screen. Data for the mec2-1 strain (AID 157). Conditions: S. cerevisiae mec2-1 strain, active compounds read high; at 50.0 µM unless noted. A digest of the protocol: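 Compounds were applied to mec2-1 yeast cells. Their growth was then compared with that of vehicle-treated cultures to give growth inhibition.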
Test [3] is described as follows: NCI Yeast Anticancer Drug Screen. Data for the sgs1 mgt1 strain (AID 161).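 Further: 0% = growth of cultures given vehicle only.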 Conditions: S. cerevisiae sgs1 mgt1 strain, active compounds read high; at 50.0 µM unless noted. A digest of the protocol: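 Percent growth inhibition was derived by comparing compound-exposed mutant yeast with vehicle-exposed cultures. The strain carries alterations in DNA damage repair.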
Test [4] in a line: NCI Yeast Anticancer Drug Screen. Data for the cln2 rad14 strain (AID 165).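 Further: 0% = growth equal to vehicle treated cultures.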 The conditions noted are these: S. cerevisiae cln2 rad14 strain, active compounds read high; at 50.0 µM unless noted. In short, it runs like this:
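Strain: cln2 rad14 yeast, altered in cell cycle control and DNA damage repair. Read-out: growth inhibition vs vehicle.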

Test [5] can be described thus: NCI Yeast Anticancer Drug Screen. Data for the bub3 strain (AID 167). The conditions noted are these: S. cerevisiae bub3 mutant strain, active compounds read high; at 50.0 µM unless noted. In short, it runs like this: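 Part of a panel of yeast mutants defective in DNA damage repair or cell cycle regulation. Each strain is grown with compound, and inhibition is calculated relative to solvent-treated cultures.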

Test [6] can be described thus: NCI Yeast Anticancer Drug Screen. Data for the mlh1 rad18 strain (AID 175). The conditions noted are these: S. cerevisiae mlh1 rad18 strain growth inhibition, active compounds read high; at 50.0 µM unless noted. In short, it runs like this:
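A repair-deficient yeast strain is exposed to test compound, and growth is scored relative to vehicle-treated controls.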

About 79,000 compounds went through this panel and 15% of them were active in at least one assay; those are over-represented in the sample as a whole. Values without a mark were called inactive. Activity calls are given as the source filed them. No stated cut-off is given here; in the data, active means growth inhibition above about 70%; inactive means the rest.

For the molecule `CC(CN(C)C)C(=O)/C=C/c1ccc(Cl)cc1` (stereo unspecified), the growth inhibition in test [1] is 20%; in test [2], 19%; in test [3], 1.75%; in test [4] it was 2.8%; in test [5], -13.7%; in test [6], 18.4%.

As for `O=C(c1ccccc1)c1ccc2ccccc2c1`, the growth inhibition was 24.8% in test [1]; 13% in test [2]; 0.65% in test [3]; -13.2% in test [4]; 14.9% in test [5]; 28.3% in test [6].

For the molecule `CC(C)=NOc1ccccc1[N+](=O)[O-]`, the growth inhibition in test [1] is 8.65%; in test [2], 6.15%; in test [3] it was 7.15%; in test [4], -14.7%; in test [5] it was -13.2%; in test [6], 12.1%.

With `CC(C)=CC(=O)O`, the growth inhibition is 3.2% in test [1]; -3.3% in test [2]; -9.3% in test [3]; 20.3% in test [4]; 2.1% in test [5]; 7.9% in test [6].

In the case of `COc1ccc(C2(O)OCC(COc3cc(C)c(Cl)c(C)c3)O2)cc1OC` (stereo unspecified), the growth inhibition in test [1] was -10%; in test [2], 1.35%; in test [3], 8.85%; in test [4], 18.5%; in test [5], -6.05%; in test [6] it was 3.45%.

Turning to `Clc1cccc(/C=N\N=C\c2cccc(Cl)c2)c1`, the growth inhibition in test [1] was -4.6%; in test [2], -7.75%; in test [3], 6.3%; in test [4], -8.75%; in test [5], -1.95%; in test [6], 5.45%.

As to `C1COC2SC3=C(SC(=C4SC5=C(SCCS5)S4)S3)SC2O1` (stereo unspecified), the growth inhibition is 3.05% in test [1]; -2.05% in test [2]; 19.2% in test [3]; -5.6% in test [4]; 8.85% in test [5]; 6.9% in test [6].

As for `NC(=O)c1c(NC=O)ncn1C1OCC(O)C(O)C1O` (stereo unspecified), the growth inhibition was -7.95% in test [1]; -3.85% in test [2]; 2% in test [3]; -42% in test [4]; -1.3% in test [5]; 12.8% in test [6].

Turning to `CCC(NN)C(=O)O` (stereo unspecified), the growth inhibition in test [1] was 5.45%; in test [2] it was -14.1%; in test [3], -33.6%; in test [4] it was -26%; in test [5] it was -9.5%; in test [6] it was -5.35%.

For `CCN(CC)c1ccc(/C=C(\C)c2nc3ccc(C)cc3[nH]2)cc1`, the growth inhibition is -5.25% in test [1]; -10.7% in test [2]; 8.1% in test [3]; 1.8% in test [4]; -9.3% in test [5]; 3.45% in test [6].

For `COC(=O)C(C)(C)C(C)=O`, the growth inhibition in test [1] is -40%; in test [2] it was -47.1%; in test [3], -37.5%; in test [4] it was 7.5%; in test [5], -26.9%; in test [6], -30.4%.

For `CC1CC(C)NC(=S)N1` (stereo unspecified), the growth inhibition was -16.6% in test [1]; -3.9% in test [2]; -9.85% in test [3]; 16.7% in test [4]; 3.25% in test [5]; -5.95% in test [6].

As for `Cc1cc(C)nc(NS(=O)(=O)c2ccc(NC(=O)c3cccc4c(Nc5ccc(S(=O)(=O)Nc6nc(C)cc(C)n6)cc5)c5ccc(Cl)cc5nc34)cc2)n1`, the growth inhibition was 27.4% in test [1]; 35.7% in test [2]; 24.3% in test [3]; 33% in test [4]; 19.6% in test [5]; 30.7% in test [6].

On to `COC(=O)c1cc2ccc(OC(C)=O)c(OC(C)=O)c2cn1`, for which the growth inhibition in test [1] was 20.2%; in test [2], -20.2%; in test [3], 6.05%; in test [4], 9.3%; in test [5], 3.35%; in test [6], 19.9%.

As to `Nc1n[n+](-c2cccc([N+](=O)[O-])c2)no1`, the growth inhibition in test [1] was 32.4%; in test [2], 16.4%; in test [3], 69.5%; in test [4], 5.3%; in test [5], 81.4% (active); in test [6], 32.5%.

As for `O=C(NC(=O)c1ccccc1)Oc1cccc2ccccc12`, the growth inhibition in test [1] is 18.3%; in test [2], -0.1%; in test [3], 20.1%; in test [4] it was 7.85%; in test [5] it was 10.7%; in test [6], 22.8%.

Consider `CCCC(=O)CC(=O)C(F)(F)F.CCCC(=O)CC(=O)C(F)(F)F.CCCC(=O)CC(=O)C(F)(F)F.[Er]`, for which the growth inhibition in test [1] was 25%; in test [2] it was 10.8%; in test [3], 44.2%; in test [4], -0.15%; in test [5] it was -5.65%; in test [6], 50.1%.

Regarding `CO/C(=N\N=C\c1ccc(Cl)cc1Cl)c1ccncc1`, the growth inhibition in test [1] was -25.9%; in test [2] it was -40.4%; in test [3] it was -53%; in test [4], -23.4%; in test [5] it was -27.8%; in test [6], -54.6%.

In the case of `O=C1c2c(Br)sc(Br)c2C(NC(=O)C(F)(F)F)C1O` (stereo unspecified), the growth inhibition in test [1] is 10.3%; in test [2], 18.3%; in test [3], -12.3%; in test [4] it was -11%; in test [5] it was 3.95%; in test [6], -27.4%.

As for `CCOc1ccc(C(C)c2cc3c(cc2OCC(=O)O)OCO3)cc1` (stereo unspecified), the growth inhibition in test [1] is 0.65%; in test [2], -6.4%; in test [3] it was -8.45%; in test [4] it was 25.1%; in test [5], -6.9%; in test [6], -11.6%.

For the molecule `CC(=O)CCOC(=O)c1cc([N+](=O)[O-])cc([N+](=O)[O-])c1`, the growth inhibition is 13.2% in test [1]; -4.1% in test [2]; 14.4% in test [3]; 2.6% in test [4]; 16.9% in test [5]; 3% in test [6].
